The campaign covered roughly 1,600 compounds. About 1,300 (81%) were called active. No rule for the calls is given here. The set was probably picked from earlier hits. Not all results are given here. Measured potencies and affinities stand elsewhere.
experiment: control 3'UTR Renilla luciferase suppression, dose response, counter-screen for Shn3 inhibitor project, cell-based, Clone20-Shn3RL, cherry-picked (AID 624133); conditions: Clone20-Shn3RL cells, Renilla luciferase luminescence, 24 h; at 35 µM (top of the series) unless noted;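 also: 0% = neutral control wells and -100% = positive control wells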

Row | SMILES | activity change, negative = inhibition [%]
1 | C=CCn1c(C)cc(C2=NNC(=NCC)SC2)c1C | -16.7
2 | NC(=O)NC(CC(=O)NCCc1ccccn1)c1ccccc1Cl (stereo unspecified) | -110
3 | S=c1[nH]nc(COc2cccc3ccccc23)n1Cc1ccccc1 | -87.5
4 | CC(C)(C)C(=O)Nc1ccc(NC(=O)c2ccco2)nc1 | 8.33
5 | CCOC(=O)C1=C(C)N(CCCC(=O)O)C(=O)NC1c1ccc2ccccc2c1 (stereo unspecified) | -30
6 | Cc1ccc(C(=O)N2CCN(C)CC2)cc1S(=O)(=O)N1CCCCCC1 | 65.3
7 | CCN(CC)C(=S)Sc1c(-c2ccccc2)c2cc(Cl)ccc2[nH]c1=O | 16.7
8 | CC(C)(C)C(=O)Nc1cc2nn(-c3ccccc3)nc2cc1Cl | 52.1
9 | COc1ccc(OC)c(NC(=O)COC(=O)c2c3c(nc4ccccc24)CCCC3)c1 | 40
10 | COc1cc(Nc2nc(-c3ccccc3)c3cc(C)ccc3n2)cc(OC)c1OC | 16.7
11 | Cc1ccc(S(=O)(=O)N2CCC3(CC2)OCCN3S(=O)(=O)c2c(C)cc(C)cc2C)cc1 | -13.6
12 | O=C(CSc1nc2[nH]ncc2c(=O)[nH]1)Nc1ccccc1C(F)(F)F | -108
13 | Cc1csc(=O)n1CCC(=O)N(C)Cc1c(F)cccc1Cl | 75
14 | CN(C)c1ncnc2c1C(c1ccccc1)C(C)(C)O2 (stereo unspecified) | -22.2
15 | O=C(OCc1ccccc1)N(CCCCN(CCCNCc1ccccc1)C(=O)OCc1ccccc1)CCCNCc1ccccc1 | 20
16 | COc1ccc(-c2noc(CCCCC(=O)N3CCN(c4cc(C)ccc4C)CC3)n2)cc1 | -30

Row | SMILES | activity change, negative = inhibition [%]
17 | C=CC[C@H](CC(=O)N(CCO)Cc1ccccc1)C(=O)NC[C@H](OC(=O)[C@@H](CC=C)Cc1ccc(F)cc1)c1ccccc1 | -75
18 | CCS(=O)(=O)c1ccc2oc(SCC(=O)N3CCCCC3)nc2c1 | 35
19 | CSc1nc(N2CCN(Cc3ccc4c(c3)OCO4)CC2)c2ccccc2n1 | -16.7
20 | Cc1ccc(NC(=O)c2oc3ccccc3c2COC(C)C)cc1S(=O)(=O)N1CCOCC1 | 25
21 | Cc1ccc(CNC(=O)CSc2c3c(nc4ccc(Cl)cc24)CCCC3)o1 | 106
22 | O=C(CSc1nc2c(c(=O)n1-c1ccc(Br)cc1)SCC2)NCc1ccco1 | 29.2
23 | CC(C)c1c(O)c2c(n(-c3ccccc3)c1=O)CCCC2 | -21.1
24 | O=C(Nc1cccc(S(=O)(=O)NC2=NCCC2)c1)C1CC(=O)N(c2ccc3c(c2)OCCO3)C1 (stereo unspecified) | -66.7
25 | C[C@@H]1CC=C[C@H]2[C@H]1C(=O)N(Cc1ccccc1)[C@H]2c1cccc([N+](=O)[O-])c1 | 162
26 | COc1cc(NC(=O)c2cc3c(Cl)nc4ccccc4c3s2)cc(OC)c1OC | 60
27 | O=C(Nc1ccc(Cl)c(Cl)c1)c1cccc(S(=O)(=O)NCc2cccnc2)c1 | -10
28 | Cc1ccc(NC(=O)C2CCC(C(C)(C)C)CC2)cc1S(=O)(=O)N1CCOCC1 (stereo unspecified) | -100
29 | O=C(NNc1ccccc1)C(=O)NNS(=O)(=O)c1ccc(CCCl)cc1 | 90
30 | CCCc1nc2c(=O)n(C)c(=O)nc-2n(C)n1 | 71.8
31 | COc1ccc(CNC(=O)C(C)n2ccc3cc(S(=O)(=O)N4CCCCCC4)ccc32)cc1 (stereo unspecified) | 12.2
